Measured values from PubChem BioAssay AID1159580 (chemical genetic matrix, 2015).
Several values for one entry are separate records, joined by “and”; a condition that tells them apart may be missing. Equal values may be shown once. The whole screen tested about 5,500 compounds, of which about 2,000 (36%) were called active. Roughly 18% stayed inconclusive and do not appear here. No stated cut-off is given here; in the data, active means normalized growth mostly below about 0.91 (no sharp cut-off); inconclusive means no clear call, values can overlap the other calls; inactive means mostly above about 0.92. The list shows a part of the results.

Assay: chemical genetic growth profiling, strain panel (AID 1159580);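 further: tested at 20 µM; growth read once vehicle control cultures reached saturation at 30 °C; 1 = growth at the plate median or of vehicle wells; lower values mean less growth of the strain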
Settings: S. cerevisiae deletion strains, growth OD

Measured: normalized growth

CCOc1nc2cccc(C(=O)OC(C)OC(=O)OC3CCCCC3)c2n1Cc1ccc(-c2ccccc2-c2nn[nH]n2)cc1 (configuration not stated)
active: locus YDR137W, strain rgp1, active compounds read low 0.824
inactive: locus YAL013W, strain DEP1, active compounds read low 1 | locus YAL021C, strain ccr4, active compounds read low 1 | locus YAL026C, strain drs2, active compounds read low 1.03 | locus YAL030W, strain snc1, active compounds read low 1.02 | locus YBL061C, strain skt5, active compounds read low 1.01 | locus YBR009C, strain hhf1, active compounds read low 0.998 | locus YBR021W, strain FUR4, active compounds read low 1.03 | locus YBR023C, strain chs3, active compounds read low 1.03 | locus YBR171W, strain sec66, active compounds read low 1.05 | locus YBR229C, strain ROT2, active compounds read low 0.996 | locus YBR231C, strain swc5, active compounds read low 1.01 | locus YBR279W, strain paf1, active compounds read low 1.02 | locus YCL011C, strain gbp2, active compounds read low 1.02 | locus YCL016C, strain dcc1, active compounds read low 1.01 | locus YCL029C, strain bik1, active compounds read low 1.01 | locus YCL061C, strain MRC1, active compounds read low 1.02 | locus YCL069W, strain vba3, active compounds read low 1.05 | locus YCR088W, strain abp1, active compounds read low 1.03 | locus YDL005C, strain med2, active compounds read low 1.03 | locus YDL035C, strain GPR1, active compounds read low 0.977 | locus YDL040C, strain nat1, active compounds read low 1.02 | locus YDL074C, strain BRE1, active compounds read low 0.96 | locus YDL101C, strain DUN1, active compounds read low 0.998 | locus YDL134C, strain PPH21, active compounds read low 1.01 | locus YDL185W, strain tfp1, active compounds read low 0.999 | locus YDL192W, strain arf1, active compounds read low 1 | locus YDR001C, strain nth1, active compounds read low 1.03 | locus YDR069C, strain doa4, active compounds read low 1.04 | locus YDR101C, strain arx1, active compounds read low 1 | locus YDR150W, strain NUM1, active compounds read low 1.01 | locus YDR159W, strain sac3, active compounds read low 1 | locus YDR162C, strain NBP2, active compounds read low 0.983 | locus YDR195W, strain ref2 0.994 | locus YDR297W, strain sur2, active compounds read low 0.994 | locus YDR318W, strain mcm21, active compounds read low 0.995 | locus YDR334W, strain swr1, active compounds read low 1.03 | locus YDR335W, strain msn5, active compounds read low 1.03 | locus YDR388W, active compounds read low 1 | locus YDR392W, strain spt3, active compounds read low 0.996 | locus YDR502C, strain sam2, active compounds read low 0.997 | locus YEL003W, strain gim4, active compounds read low 1.03 | locus YEL037C, strain rad23, active compounds read low 1.02 | locus YEL061C, strain CIN8 (second series), active compounds read low 1.02 | locus YEL061C, strain CIN8, active compounds read low 1 | locus YER015W, strain faa2, active compounds read low 1.02 | locus YER016W, strain bim1, active compounds read low 1.02 | locus YER110C, active compounds read low 0.997 | locus YER111C, strain swi4, active compounds read low 1.04 | locus YER155C, strain BEM2 (second series), active compounds read low 1.07 | locus YER155C, strain BEM2, active compounds read low 1.01 | locus YER167W, strain BCK2, active compounds read low 0.986 | locus YFR010W, strain ubp6, active compounds read low 1.04 | locus YGL078C, strain dbp3, active compounds read low 1.01 | locus YGL086W, strain mad1, active compounds read low 0.997 | locus YGL167C, strain pmr1, active compounds read low 1.03 | locus YGL173C, strain kem1, active compounds read low 1.03 | locus YGL227W, strain vid30, active compounds read low 1.02 | locus YGL240W, strain doc1, active compounds read low 1.02 | locus YGL248W, strain PDE1, active compounds read low 1.01 | locus YGL253W, strain hxk2, active compounds read low 1.04 | locus YGR078C, strain PAC10, active compounds read low 0.988 | locus YGR135W, strain pre9, active compounds read low 1 | locus YGR229C, strain SMI1, active compounds read low 0.851 | locus YGR252W, strain gcn5, active compounds read low 0.972 | locus YHR013C, strain ard1, active compounds read low 1.03 | locus YHR027C, strain rpn1, active compounds read low 1.01 | locus YHR030C, strain SLT2, active compounds read low 0.996 and 0.96 | locus YHR079C, strain IRE1 (second series), active compounds read low 0.996 | locus YHR079C, strain IRE1, active compounds read low 0.957 | locus YHR094C, strain hxt1, active compounds read low 0.995 | locus YHR129C, strain ARP1, active compounds read low 1.01 | locus YHR142W, strain chs7, active compounds read low 1.04 | locus YHR200W, strain rpn10, active compounds read low 0.998 | locus YIL066C, strain RNR3, active compounds read low 1.01 | locus YIL073C, strain SPO22, active compounds read low 1.07 | locus YIL125W, strain kgd1, active compounds read low 0.989 | locus YIR030C, strain dcg1, active compounds read low 0.996 | locus YJL092W, strain hpr5, active compounds read low 1.03 | locus YJL095W, strain BCK1 (second series), active compounds read low 1.01 | locus YJL095W, strain BCK1, active compounds read low 0.8 and 1.01 | locus YJL115W, strain asf1, active compounds read low 1.04 | locus YJL129C, strain trk1, active compounds read low 1.04 | locus YJL134W, strain LCB3, active compounds read low 1.01 | locus YJL154C, strain vps35, active compounds read low 1.03 | locus YJL164C, strain tpk1, active compounds read low 1.01 | locus YJL166W, strain qcr8, active compounds read low 1.01 | locus YJL168C, strain set2, active compounds read low 0.994 | locus YJL187C, strain SWE1 (second series), active compounds read low 0.997 | locus YJL187C, strain SWE1, active compounds read low 1.01 | locus YJR043C, strain POL32, active compounds read low 0.996 | locus YJR066W, strain TOR1, active compounds read low 0.93
